Outcome and AC50 data for four compounds are collected here from PubChem BioAssay (EPA / NIEHS).

The term AC50 denotes the concentration at which the activity in the assay is half-maximal.

Assay [1] has as its target CCAAT/enhancer-binding protein beta (Homo sapiens) (UniProt P17676). In words: ATG_C_EBP_CIS: Attagene CIS-FACTORIAL HepG2 Assay for human CCAAT/Enhancer Binding Protein (C/EBP) beta (AID 2282927). Conditions: HepG2 Attagene cis-factorial transcription factor reporter; actives raise or lower the signal. An outline of the steps: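 HepG2 transiently transfected with multiplexed reporter units under cis-regulatory promoters reporting endogenous C/EBPb activity. After 24 h exposure, reporter mRNA assayed by RT-PCR, fluorescent labelling, HpaI digestion and capillary electrophoresis; bidirectional fitting versus DMSO.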

A short description of assay [2]: ATG_DR4_LXR_CIS: Attagene CIS-FACTORIAL HepG2 Assay for human Liver X Receptor (LXR), DR4 submotif (AID 2282929). The following applies: HepG2 Attagene DR4 cis-reporter, mRNA transcription; actives raise or lower the signal. In a few lines: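 Total RNA from 24 h-treated, MRTU-transfected HepG2 cells underwent reverse transcription, PCR, fluorescent primer extension and restriction digestion before capillary electrophoresis. Both increases and decreases in reporter signal were fitted against DMSO.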

Assay [3] in a line: ATG_AP_2_CIS: Attagene CIS-FACTORIAL HepG2 Assay for human Activator Protein 2 (AP-2) (AID 2282932). The following applies: HepG2 AP-2 cis-reporter, Attagene transcription factor profiling; actives raise or lower the signal. In a few lines: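 Liver-derived HepG2 line, cis-reporter system measuring endogenous factors; 24 h dosing; reporter mRNA detected by fluorescent RT-PCR and capillary electrophoresis.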

Assay [4] deals with Transcription factor E2F1 (Homo sapiens) (UniProt Q01094). In words: ATG_E2F_CIS: Attagene CIS-FACTORIAL HepG2 Assay for human E2F Transcription Factor 1 (AID 2282935). The following applies: HepG2 Attagene cis-reporter, E2F reporter RNA transcripts; actives raise or lower the signal. In a few lines:
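Liver-derived HepG2 cells expressing transfected promoter-driven reporter units received test chemical for 24 hours. Signal gains or losses were fitted bidirectionally against DMSO.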

Assay [5] is described as follows: ATG_E_Box_CIS: Attagene CIS-FACTORIAL HepG2 Assay for human Enhancer Box (E-box) (AID 2282936). Conditions: HepG2 E-box cis-reporter transcription, actives raise or lower the signal. An outline of the steps:
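In this cell-based setup, HepG2 cells bearing transfected promoter-driven reporter units were exposed to chemicals for 24 h; reporter transcripts were amplified, 6-FAM-labelled, cut with HpaI and sized by capillary electrophoresis.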

Assay [6] can be described thus: ATG_M_19_CIS: Attagene CIS-FACTORIAL HepG2 Assay for M19 Transcription Factor (Internal Marker) (AID 2282939). Conditions: HepG2 Attagene CIS-FACTORIAL M19 internal marker reporter; actives raise or lower the signal. An outline of the steps:
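Chemical-treated HepG2 (24 h) with MRTU constructs; reporter transcripts detected by fluorescent RT-PCR fragment analysis on capillary electrophoresis. Internal background marker, DMSO as baseline.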

Assay [7] in a line: ATG_GLI_CIS: Attagene CIS-FACTORIAL HepG2 Assay for human Zinc Finger Protein GLI1 (AID 2282945). The following applies: HepG2, Attagene cis-factorial reporter mRNA, GLI element; actives raise or lower the signal. An outline of the steps:
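Transiently transfected HepG2 cells report endogenous transcription factor activity via cis-element-driven reporter units. After 24 h compound exposure, reporter mRNA was measured by RT-PCR with capillary electrophoresis; bidirectional fitting against DMSO baseline.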

The nature of assay [8]: ATG_ISRE_CIS: Attagene CIS-FACTORIAL HepG2 Assay for human Interferon Regulatory Factor 1 (IRF1) binding to an Interferon-Stimulated Response Element (ISRE) (AID 2282948). The following applies: HepG2 ISRE cis-reporter (Attagene), mRNA transcription readout; actives raise or lower the signal. In a few lines: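 Endogenous transcription factor activity read as reporter transcript abundance via RT-PCR and capillary electrophoresis. HepG2 cells transiently transfected, 24 h chemical exposure. Gain or loss fitted against DMSO baseline.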

A short description of assay [9]: ATG_M_32_CIS: Attagene CIS-FACTORIAL HepG2 Assay for M32 Transcription Factor (Internal Marker) (AID 2282949).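 Note: background control marker of the multiplexed CIS panel rather than a real target.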 The following applies: HepG2 Attagene cis-factorial M32 reporter, mRNA; actives raise or lower the signal. In a few lines:
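HepG2 transfectants (cis-regulated reporter transcription units) dosed 24 h. Reporter mRNA by RT-PCR plus CE, analysed as gain or loss relative to DMSO.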

Assay [10] is described as follows: ATG_PXRE_CIS: Attagene CIS-FACTORIAL HepG2 Assay for human Pregnane X Receptor Element (PXRE) (AID 2282957). The following applies: HepG2 Attagene CIS-FACTORIAL PXRE reporter, mRNA; actives raise or lower the signal. In a few lines: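 Bidirectional activity, baselined to DMSO, derived from reporter mRNA fluorescence (RT-PCR plus capillary electrophoresis) in HepG2 cells bearing cis-promoter reporter units, 24 h exposure.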

Assay [11] in a line: ATG_Sox_CIS: Attagene CIS-FACTORIAL HepG2 Assay for human SRY-box transcription factor (SOX) (AID 2282960). Conditions: HepG2 Attagene cis-factorial SOX reporter, mRNA; actives raise or lower the signal. An outline of the steps:
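HepG2, cis reporter units, 24 h exposure. Reporter mRNA: RT-PCR → FAM labelling → HpaI → CE fluorescence. Bidirectional fit vs DMSO.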

Assay [12] addresses Transcription factor Sp1 (Homo sapiens) (UniProt P08047). As to the kind of experiment: ATG_Sp1_CIS: Attagene CIS-FACTORIAL HepG2 Assay for human Specificity Protein 1 (Sp1) (AID 2282961). The following applies: HepG2 Sp1 cis-reporter transcription, actives raise or lower the signal. An outline of the steps: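 Liver-derived HepG2 cells, cis-element reporter library, 24 h treatment; RNA isolated, cDNA amplified with reporter-specific primers, FAM-labeled fragments sized on capillary analyzer. DMSO baseline, bidirectional curve fit.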

The target of assay [13] is Signal transducer and activator of transcription 3 (Homo sapiens) (UniProt P40763). In words: ATG_STAT3_CIS: Attagene CIS-FACTORIAL HepG2 Assay for human Signal Transducer and Activator of Transcription 3 (STAT3) (AID 2282963). The following applies: HepG2, Attagene cis-factorial STAT3 reporter transcription; actives raise or lower the signal. An outline of the steps: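 Fluorescence intensity of 6-FAM-labelled reporter fragments, separated by capillary electrophoresis after RT-PCR, gave the signal. Cells were HepG2 transfected with cis-element reporter units and treated 24 h; fitting was bidirectional relative to DMSO.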
Signal transducer and activator of transcription 3 (Homo sapiens), sequence (P40763 whole entry, looked up, the tested form may be a part): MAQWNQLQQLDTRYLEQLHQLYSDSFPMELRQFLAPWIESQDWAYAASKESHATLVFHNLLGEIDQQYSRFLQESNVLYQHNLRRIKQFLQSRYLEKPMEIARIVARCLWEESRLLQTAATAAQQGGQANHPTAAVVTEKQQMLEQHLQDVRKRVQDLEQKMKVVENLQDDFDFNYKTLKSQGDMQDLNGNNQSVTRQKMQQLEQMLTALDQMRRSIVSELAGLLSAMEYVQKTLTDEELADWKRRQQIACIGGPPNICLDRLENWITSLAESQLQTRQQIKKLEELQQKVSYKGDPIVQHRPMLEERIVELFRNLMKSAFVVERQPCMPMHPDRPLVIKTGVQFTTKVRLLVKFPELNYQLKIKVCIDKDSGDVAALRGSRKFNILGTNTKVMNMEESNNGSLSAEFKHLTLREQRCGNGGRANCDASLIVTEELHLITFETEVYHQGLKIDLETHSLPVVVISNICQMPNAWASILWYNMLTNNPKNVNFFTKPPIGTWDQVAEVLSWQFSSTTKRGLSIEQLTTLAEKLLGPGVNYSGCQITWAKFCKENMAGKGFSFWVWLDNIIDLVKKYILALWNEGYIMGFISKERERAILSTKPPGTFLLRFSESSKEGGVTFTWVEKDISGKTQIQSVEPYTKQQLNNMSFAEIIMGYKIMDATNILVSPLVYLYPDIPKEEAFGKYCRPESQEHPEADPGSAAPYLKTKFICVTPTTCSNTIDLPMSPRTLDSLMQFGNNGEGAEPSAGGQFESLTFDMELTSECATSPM

The nature of assay [14]: ATG_TA_CIS: Attagene CIS-FACTORIAL HepG2 Assay for human TA Basal Promoter (AID 2282964). Conditions: HepG2 Attagene CIS-factorial TA basal promoter reporter; actives raise or lower the signal. In a few lines: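 Background internal-marker endpoint from a 52-component HepG2 cis-reporter panel. Cells treated 24 h; reporter transcripts quantified via RT-PCR and CE fluorescence against DMSO baseline.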

The nature of assay [15]: ATG_TCF_b_cat_CIS: Attagene CIS-FACTORIAL HepG2 Assay for human T-Cell-Factor with beta-catenin (TCF/b-cat) (AID 2282965). Conditions: HepG2 TCF/beta-catenin cis-reporter transcription, actives raise or lower the signal. In a few lines:
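HepG2 cells transiently transfected with cis-promoter-driven multiplexed reporter units; reporter mRNA measured 24 h after dosing by RT-PCR, FAM labelling, HpaI digestion and capillary electrophoresis. Bidirectional fitting relative to DMSO baseline.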

A short description of assay [16]: ATG_TAL_CIS: Attagene CIS-FACTORIAL HepG2 Assay for human TAL Basal Promoter (AID 2282966).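 Note: background control endpoint measuring basal TAL promoter reporter mRNA not a specific factor.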 The following applies: HepG2 Attagene cis-factorial TAL promoter reporter; actives raise or lower the signal. An outline of the steps: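 Human hepatoma HepG2 cells, transfected with promoter-regulated reporter units, were treated 24 h. Reporter transcript levels, measured through RT-PCR and capillary electrophoresis, were fitted for gain or loss relative to DMSO.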

Assay [17] addresses X-box-binding protein 1 (Homo sapiens) (UniProt P17861). As to the kind of experiment: ATG_Xbp1_CIS: Attagene CIS-FACTORIAL HepG2 Assay for human X-box Binding Protein 1 (XBP1) (AID 2282972). The following applies: HepG2 XBP1 cis-element reporter, Attagene multiplex; actives raise or lower the signal. An outline of the steps:
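Reporter transcripts were quantified by RT-PCR with fluorescent primer extension and capillary electrophoresis after 24 h chemical exposure. Cells: transiently transfected HepG2 carrying cis-regulated reporter constructs; data fitted bidirectionally relative to DMSO.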

In assay [18] the target is Transcriptional activator Myb (Homo sapiens) (UniProt P10242). In words: ATG_Myb_CIS: Attagene CIS-FACTORIAL HepG2 Assay for human Myeloblastosis (Myb) Proto-Oncogene Transcription Factor (AID 2282986). Conditions: HepG2 Attagene CIS-FACTORIAL Myb reporter transcription; actives raise or lower the signal. In a few lines: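 After 24 h of compound dosing, total RNA from transfected HepG2 cells is reverse-transcribed and the reporter sequences amplified, labeled and separated by capillary electrophoresis. Values come from bidirectional fitting against DMSO.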
Transcriptional activator Myb (Homo sapiens), sequence (P10242 whole entry, looked up): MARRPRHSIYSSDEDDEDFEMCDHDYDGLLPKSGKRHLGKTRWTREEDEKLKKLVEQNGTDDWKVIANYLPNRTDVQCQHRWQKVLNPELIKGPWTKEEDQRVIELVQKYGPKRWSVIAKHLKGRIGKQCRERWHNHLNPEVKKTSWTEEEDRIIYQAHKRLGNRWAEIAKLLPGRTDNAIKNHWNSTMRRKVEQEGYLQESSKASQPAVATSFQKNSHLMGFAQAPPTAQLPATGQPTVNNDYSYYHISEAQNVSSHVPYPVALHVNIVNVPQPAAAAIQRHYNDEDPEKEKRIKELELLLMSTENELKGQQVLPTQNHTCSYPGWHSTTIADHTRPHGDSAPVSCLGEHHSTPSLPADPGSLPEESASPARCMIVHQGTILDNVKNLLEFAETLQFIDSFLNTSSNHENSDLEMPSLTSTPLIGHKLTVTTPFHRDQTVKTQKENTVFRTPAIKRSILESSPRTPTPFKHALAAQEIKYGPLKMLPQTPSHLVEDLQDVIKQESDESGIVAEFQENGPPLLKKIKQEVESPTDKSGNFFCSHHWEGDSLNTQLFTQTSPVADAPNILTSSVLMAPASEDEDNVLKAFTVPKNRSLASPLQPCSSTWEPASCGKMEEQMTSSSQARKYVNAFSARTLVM

In assay [19] the target is Myc proto-oncogene protein (Homo sapiens) (UniProt P01106). In words: ATG_Myc_CIS: Attagene CIS-FACTORIAL HepG2 Assay for human Myelocytomatosis (Myc) Proto-Oncogene Transcription Factor (AID 2282990). Conditions: HepG2, Attagene cis-reporter transcription factor activity; actives raise or lower the signal. In a few lines: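 Transiently transfected HepG2 cells bearing cis-promoter reporter units for endogenous transcription factors; 24 h exposure. Reporter mRNA measured by RT-PCR, 6-FAM primer extension, HpaI cut and capillary electrophoresis; bidirectional fit relative to DMSO.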
Myc proto-oncogene protein (Homo sapiens), sequence (P01106 whole entry, looked up): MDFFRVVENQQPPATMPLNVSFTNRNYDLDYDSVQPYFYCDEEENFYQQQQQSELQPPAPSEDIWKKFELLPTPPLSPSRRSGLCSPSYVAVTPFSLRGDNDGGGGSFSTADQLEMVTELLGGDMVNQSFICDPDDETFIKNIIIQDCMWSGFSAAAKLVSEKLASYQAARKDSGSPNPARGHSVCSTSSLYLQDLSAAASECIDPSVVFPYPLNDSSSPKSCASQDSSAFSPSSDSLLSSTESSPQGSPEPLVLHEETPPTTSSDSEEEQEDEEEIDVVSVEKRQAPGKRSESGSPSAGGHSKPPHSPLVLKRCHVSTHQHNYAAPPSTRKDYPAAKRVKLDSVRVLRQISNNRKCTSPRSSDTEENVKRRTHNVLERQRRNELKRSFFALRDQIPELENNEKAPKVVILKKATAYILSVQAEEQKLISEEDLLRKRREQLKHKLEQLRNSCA

Assay [20] can be described thus: ATG_Oct_MLP_CIS: Attagene CIS-FACTORIAL HepG2 Assay for human Octamer-Binding Transcription Factor (Oct) (AID 2282993). Conditions: HepG2 Attagene cis-factorial Oct reporter, mRNA; actives raise or lower the signal. An outline of the steps: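 Using HepG2 cells bearing transfected cis-reporter constructs, mRNA induction was read after 24 h by fluorescent RT-PCR and capillary electrophoresis, with DMSO defining baseline for gain- or loss-of-signal fits.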

SMILES strings stand for the structures. Activity calls are given as the source filed them. Rule for the calls: active = hit-call score of the fitted dose curve at least 0.9, where 1 is the maximum; inactive = score below 0.9.

Transcription factor Sp1 (Homo sapiens), sequence (P08047 whole entry, looked up, the tested form may be a part): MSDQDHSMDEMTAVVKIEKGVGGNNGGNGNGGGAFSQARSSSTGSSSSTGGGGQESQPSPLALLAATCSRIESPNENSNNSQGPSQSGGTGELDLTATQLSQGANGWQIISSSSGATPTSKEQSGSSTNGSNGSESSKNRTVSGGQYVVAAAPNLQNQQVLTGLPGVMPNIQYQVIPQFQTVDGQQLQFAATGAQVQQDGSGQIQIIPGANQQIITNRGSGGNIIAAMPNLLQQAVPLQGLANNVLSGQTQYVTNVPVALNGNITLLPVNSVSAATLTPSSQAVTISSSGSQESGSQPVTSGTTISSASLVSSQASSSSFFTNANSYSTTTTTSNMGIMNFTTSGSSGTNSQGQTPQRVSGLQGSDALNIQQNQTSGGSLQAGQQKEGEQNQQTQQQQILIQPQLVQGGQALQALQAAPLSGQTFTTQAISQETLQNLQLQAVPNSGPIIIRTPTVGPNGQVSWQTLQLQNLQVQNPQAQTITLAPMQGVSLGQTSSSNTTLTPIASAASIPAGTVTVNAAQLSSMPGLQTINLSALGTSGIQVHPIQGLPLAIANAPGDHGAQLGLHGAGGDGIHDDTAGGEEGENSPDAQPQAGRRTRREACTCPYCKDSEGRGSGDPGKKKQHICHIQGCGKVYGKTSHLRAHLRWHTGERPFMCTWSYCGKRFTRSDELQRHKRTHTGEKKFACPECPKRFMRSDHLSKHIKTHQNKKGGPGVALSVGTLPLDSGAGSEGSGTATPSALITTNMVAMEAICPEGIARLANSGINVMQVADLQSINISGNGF
Transcription factor E2F1 (Homo sapiens), sequence (Q01094 whole entry, looked up): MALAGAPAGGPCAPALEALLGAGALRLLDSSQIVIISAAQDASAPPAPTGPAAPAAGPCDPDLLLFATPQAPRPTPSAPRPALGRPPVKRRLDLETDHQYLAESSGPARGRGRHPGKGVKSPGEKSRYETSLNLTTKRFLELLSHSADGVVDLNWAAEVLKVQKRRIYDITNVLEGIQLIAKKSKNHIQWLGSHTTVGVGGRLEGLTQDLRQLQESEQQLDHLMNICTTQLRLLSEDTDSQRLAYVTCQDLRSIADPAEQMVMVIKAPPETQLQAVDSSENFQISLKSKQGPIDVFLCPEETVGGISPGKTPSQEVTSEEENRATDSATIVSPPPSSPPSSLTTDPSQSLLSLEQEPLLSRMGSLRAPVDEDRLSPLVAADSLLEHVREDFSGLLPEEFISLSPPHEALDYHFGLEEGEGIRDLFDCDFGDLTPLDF
CCAAT/enhancer-binding protein beta (Homo sapiens), sequence (P17676 whole entry, looked up): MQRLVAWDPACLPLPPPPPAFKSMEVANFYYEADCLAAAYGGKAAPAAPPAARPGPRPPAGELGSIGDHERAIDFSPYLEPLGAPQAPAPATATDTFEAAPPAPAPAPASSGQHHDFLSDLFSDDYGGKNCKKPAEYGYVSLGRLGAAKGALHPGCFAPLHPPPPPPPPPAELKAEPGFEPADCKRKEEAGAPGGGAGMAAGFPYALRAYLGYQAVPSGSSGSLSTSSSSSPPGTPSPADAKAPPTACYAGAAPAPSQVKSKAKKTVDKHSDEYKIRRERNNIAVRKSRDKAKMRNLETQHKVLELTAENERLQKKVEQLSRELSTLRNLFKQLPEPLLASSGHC
X-box-binding protein 1 (Homo sapiens), sequence (P17861 whole entry, looked up): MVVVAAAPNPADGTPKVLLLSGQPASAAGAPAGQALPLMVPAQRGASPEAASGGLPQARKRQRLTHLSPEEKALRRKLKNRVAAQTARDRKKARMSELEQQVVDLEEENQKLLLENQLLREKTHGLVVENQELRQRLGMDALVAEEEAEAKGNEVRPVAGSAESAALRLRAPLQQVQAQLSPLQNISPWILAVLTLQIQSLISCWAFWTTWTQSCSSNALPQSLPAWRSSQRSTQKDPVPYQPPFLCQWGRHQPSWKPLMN

With `C[C@]12CCC(=O)C(O)=C1CC[C@@H]1[C@@H]2CC[C@]2(C)C(=O)CC[C@@H]12`, the result in assay [1], in assay [2], in assay [3], in [4], in assay [5] and in assay [6] was inactive. In addition, the compound was classed as inactive in assay [7], in assay [8], in [9], in [11], in [12] and in [13]. The compound was classed as inactive in assay [14], in [15], in assay [16], in assay [17], in assay [18] and in assay [19]. Besides, the compound was called inactive in assay [20]. Besides, the AC50 in assay [10] was 11.2 µM (active).
Take `CN(C)CCC#N`: the outcome in assay [1], in [2], in [3], in assay [4], in assay [5] and in assay [6] was inactive. Further, the compound was classed as inactive in assay [7], in assay [8], in assay [9], in assay [10], in [11] and in assay [12]. Besides, the outcome in assay [13], in assay [14], in assay [15], in assay [16], in assay [17] and in assay [18] was inactive. Further, the compound was called inactive in [19] and in [20].
As to `ClCCCCCCCl`, the result in assay [1], in assay [2], in assay [3], in assay [4], in [5] and in assay [6] was inactive. In addition, the compound was called inactive in assay [7], in assay [8], in assay [9], in [10], in assay [11] and in [12]. The compound was classed as inactive in [13], in assay [14], in assay [15], in assay [16], in [17] and in assay [18]. Moreover, the outcome in [19] and in [20] was inactive.
On to `[N-]=[N+]=CC(=O)OC[C@H](N)C(=O)O`, for which the outcome in assay [1], in assay [2], in assay [3], in assay [4], in assay [5] and in assay [6] was inactive. In addition, the result in assay [7], in [8], in assay [9], in assay [11], in assay [12] and in [13] was inactive. Besides, the compound was classed as inactive in assay [14], in assay [15], in assay [16], in assay [17], in assay [18] and in assay [19]. For the same compound, the outcome in assay [20] was inactive. For the same compound, the AC50 in [10] is 26 µM (active).
